Assay results as given in the supplement of paper PMC11732987, “Enantioselective OTUD7B fragment discovery through chemoproteomics screening and high-throughput optimisation” (Communications Chemistry, 2025).

Columns and labels:
Experiment in all cases: log2 ratio of Biotin-Ahx-Ub-VS probe labelling (fragment/DMSO); higher = less target engagement (more negative = stronger competition), active = hit call of the paper (q ≤ 0.05, log2 ratio ≤ -1)
Details in all cases: compound concentration: 200 uM; treatment time: 3 h
[1] = molecular target: USP34 (UniProt Q70CQ2)
Chain of USP34 (Q70CQ2 whole entry, the tested form may be a part): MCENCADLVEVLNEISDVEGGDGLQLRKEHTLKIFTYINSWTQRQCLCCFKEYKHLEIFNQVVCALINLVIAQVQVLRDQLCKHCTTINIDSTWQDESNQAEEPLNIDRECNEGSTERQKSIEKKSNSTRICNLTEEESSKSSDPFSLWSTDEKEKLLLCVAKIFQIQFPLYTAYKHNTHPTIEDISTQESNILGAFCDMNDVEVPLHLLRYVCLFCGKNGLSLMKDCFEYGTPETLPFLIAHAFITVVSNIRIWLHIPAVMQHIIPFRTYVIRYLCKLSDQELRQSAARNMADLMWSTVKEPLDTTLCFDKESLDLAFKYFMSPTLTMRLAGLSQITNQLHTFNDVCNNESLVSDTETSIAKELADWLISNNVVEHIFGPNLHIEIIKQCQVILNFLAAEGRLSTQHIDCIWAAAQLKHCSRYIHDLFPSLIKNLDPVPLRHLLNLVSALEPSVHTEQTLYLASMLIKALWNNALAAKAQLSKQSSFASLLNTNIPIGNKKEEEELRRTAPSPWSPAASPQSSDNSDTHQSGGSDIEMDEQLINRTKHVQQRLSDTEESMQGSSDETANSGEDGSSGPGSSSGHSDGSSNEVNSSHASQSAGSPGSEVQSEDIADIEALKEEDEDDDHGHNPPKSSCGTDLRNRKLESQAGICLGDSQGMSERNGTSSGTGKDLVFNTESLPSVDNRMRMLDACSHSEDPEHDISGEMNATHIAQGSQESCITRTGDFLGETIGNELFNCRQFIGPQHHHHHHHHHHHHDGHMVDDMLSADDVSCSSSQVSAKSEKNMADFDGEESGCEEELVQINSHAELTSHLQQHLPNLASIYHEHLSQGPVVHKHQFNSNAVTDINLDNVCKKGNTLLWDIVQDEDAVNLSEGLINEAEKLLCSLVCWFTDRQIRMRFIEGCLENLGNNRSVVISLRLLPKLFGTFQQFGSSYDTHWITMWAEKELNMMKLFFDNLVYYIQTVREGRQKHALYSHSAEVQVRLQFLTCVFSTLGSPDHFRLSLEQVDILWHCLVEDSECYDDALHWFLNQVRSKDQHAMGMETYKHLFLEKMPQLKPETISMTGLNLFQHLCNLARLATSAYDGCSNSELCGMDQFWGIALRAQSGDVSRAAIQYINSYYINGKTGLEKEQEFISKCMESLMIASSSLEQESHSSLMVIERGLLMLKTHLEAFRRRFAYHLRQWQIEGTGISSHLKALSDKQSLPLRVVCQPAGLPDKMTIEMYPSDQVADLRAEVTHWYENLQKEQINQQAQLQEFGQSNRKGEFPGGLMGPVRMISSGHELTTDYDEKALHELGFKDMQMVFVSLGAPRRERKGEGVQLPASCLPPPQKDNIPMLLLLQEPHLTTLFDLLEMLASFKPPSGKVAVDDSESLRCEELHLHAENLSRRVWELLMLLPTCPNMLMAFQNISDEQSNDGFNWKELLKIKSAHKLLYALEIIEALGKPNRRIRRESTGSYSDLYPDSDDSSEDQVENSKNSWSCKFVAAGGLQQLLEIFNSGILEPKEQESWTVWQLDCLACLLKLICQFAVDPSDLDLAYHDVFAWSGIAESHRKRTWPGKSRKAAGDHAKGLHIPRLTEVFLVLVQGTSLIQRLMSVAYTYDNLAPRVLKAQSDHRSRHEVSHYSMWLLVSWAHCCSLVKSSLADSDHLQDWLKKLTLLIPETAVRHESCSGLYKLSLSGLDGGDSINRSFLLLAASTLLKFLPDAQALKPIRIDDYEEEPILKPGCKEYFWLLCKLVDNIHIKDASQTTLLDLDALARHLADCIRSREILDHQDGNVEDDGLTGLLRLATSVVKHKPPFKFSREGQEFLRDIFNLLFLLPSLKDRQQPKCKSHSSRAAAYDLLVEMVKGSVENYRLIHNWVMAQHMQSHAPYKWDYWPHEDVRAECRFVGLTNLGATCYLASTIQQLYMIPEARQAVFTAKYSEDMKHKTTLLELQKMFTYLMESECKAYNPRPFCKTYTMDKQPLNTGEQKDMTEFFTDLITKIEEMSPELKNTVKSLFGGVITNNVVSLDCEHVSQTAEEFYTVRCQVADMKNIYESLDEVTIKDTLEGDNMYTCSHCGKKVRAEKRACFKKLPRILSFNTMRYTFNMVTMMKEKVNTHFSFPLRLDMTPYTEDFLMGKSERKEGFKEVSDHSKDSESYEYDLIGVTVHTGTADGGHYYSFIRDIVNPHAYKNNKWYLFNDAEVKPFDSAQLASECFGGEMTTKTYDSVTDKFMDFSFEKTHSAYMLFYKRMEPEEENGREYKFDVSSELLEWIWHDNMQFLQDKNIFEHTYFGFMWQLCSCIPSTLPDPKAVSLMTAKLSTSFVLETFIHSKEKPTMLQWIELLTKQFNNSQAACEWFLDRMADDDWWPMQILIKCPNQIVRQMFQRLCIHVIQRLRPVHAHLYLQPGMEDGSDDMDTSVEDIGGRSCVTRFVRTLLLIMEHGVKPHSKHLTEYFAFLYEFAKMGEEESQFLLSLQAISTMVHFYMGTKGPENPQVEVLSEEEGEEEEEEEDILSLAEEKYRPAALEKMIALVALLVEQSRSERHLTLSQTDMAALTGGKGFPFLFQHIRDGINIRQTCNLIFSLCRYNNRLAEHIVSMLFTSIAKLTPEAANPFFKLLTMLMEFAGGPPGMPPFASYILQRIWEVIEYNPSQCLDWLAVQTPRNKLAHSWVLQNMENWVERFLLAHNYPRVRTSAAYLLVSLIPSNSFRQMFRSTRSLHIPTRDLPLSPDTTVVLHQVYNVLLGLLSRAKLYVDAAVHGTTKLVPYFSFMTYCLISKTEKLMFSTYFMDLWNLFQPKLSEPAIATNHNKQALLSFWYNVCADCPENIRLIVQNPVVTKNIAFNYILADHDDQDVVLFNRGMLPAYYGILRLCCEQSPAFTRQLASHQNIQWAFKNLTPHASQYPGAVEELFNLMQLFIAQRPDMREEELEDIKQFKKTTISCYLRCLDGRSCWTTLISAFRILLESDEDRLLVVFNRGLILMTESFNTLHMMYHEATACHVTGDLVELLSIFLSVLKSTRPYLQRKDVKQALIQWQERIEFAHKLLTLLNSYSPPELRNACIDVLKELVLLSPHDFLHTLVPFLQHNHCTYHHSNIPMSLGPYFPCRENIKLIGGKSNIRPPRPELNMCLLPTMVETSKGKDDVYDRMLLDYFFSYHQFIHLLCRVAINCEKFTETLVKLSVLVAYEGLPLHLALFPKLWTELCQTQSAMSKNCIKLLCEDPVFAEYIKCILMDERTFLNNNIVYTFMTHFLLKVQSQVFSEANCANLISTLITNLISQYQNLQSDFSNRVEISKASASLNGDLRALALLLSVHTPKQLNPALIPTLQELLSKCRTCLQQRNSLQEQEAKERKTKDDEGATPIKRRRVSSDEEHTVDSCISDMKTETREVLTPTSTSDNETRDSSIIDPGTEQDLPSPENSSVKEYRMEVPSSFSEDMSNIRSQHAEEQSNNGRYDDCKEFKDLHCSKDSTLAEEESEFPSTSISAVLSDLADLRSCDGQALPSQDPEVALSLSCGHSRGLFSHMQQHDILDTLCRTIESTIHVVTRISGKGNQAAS
In short: (§1)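 Using Biotin-Ahx-Ub-VS at 0.5 µM final for 1 h, DUBs were labelled in HEK293T lysate (495 µg per sample) that had first been treated in triplicate with fragment at 200 µM or vehicle for 3 h. NeutrAvidin enrichment, LysC and trypsin digestion and diaPASEF LC-MS/MS followed. Spectronaut label-free quantities were global-median-normalised. Values are average log2 fragment/vehicle ratios by unpaired t-test, using proteins with ≥2 unique peptides.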

[2] = molecular target: T1, USP36 (UniProt Q9P275)
T1 sequence (whole entry): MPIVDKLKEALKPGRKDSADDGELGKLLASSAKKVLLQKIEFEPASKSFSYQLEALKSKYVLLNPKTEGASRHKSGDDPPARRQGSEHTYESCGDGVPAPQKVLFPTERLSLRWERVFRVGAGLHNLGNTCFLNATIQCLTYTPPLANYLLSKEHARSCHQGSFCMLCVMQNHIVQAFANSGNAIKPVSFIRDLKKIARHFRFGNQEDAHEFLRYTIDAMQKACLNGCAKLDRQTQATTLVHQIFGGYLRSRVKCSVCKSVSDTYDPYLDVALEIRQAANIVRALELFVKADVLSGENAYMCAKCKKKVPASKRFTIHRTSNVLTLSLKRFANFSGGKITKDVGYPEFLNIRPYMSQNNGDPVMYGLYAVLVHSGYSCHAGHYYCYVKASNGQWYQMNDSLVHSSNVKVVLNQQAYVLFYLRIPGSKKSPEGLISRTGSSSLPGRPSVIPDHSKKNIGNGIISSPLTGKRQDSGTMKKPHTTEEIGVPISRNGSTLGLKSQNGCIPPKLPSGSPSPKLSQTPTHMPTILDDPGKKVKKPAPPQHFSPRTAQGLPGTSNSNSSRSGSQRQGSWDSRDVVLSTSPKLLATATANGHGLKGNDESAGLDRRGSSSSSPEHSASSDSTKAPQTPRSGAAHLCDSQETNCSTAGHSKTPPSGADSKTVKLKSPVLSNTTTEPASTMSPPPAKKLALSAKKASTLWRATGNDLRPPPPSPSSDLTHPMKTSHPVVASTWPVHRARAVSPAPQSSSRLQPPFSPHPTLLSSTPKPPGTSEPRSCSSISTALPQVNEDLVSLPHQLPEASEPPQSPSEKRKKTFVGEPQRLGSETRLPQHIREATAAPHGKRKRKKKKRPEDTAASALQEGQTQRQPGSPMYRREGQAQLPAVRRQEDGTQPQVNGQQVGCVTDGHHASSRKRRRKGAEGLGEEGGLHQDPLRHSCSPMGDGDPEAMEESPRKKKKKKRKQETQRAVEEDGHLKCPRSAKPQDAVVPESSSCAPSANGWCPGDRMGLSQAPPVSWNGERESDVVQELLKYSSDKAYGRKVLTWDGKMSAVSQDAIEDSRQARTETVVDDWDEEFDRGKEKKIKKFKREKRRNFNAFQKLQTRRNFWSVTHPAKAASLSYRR
In short: as §1

[3] = molecular target: T2, USP38 (UniProt Q8NB14)
T2 sequence (whole entry): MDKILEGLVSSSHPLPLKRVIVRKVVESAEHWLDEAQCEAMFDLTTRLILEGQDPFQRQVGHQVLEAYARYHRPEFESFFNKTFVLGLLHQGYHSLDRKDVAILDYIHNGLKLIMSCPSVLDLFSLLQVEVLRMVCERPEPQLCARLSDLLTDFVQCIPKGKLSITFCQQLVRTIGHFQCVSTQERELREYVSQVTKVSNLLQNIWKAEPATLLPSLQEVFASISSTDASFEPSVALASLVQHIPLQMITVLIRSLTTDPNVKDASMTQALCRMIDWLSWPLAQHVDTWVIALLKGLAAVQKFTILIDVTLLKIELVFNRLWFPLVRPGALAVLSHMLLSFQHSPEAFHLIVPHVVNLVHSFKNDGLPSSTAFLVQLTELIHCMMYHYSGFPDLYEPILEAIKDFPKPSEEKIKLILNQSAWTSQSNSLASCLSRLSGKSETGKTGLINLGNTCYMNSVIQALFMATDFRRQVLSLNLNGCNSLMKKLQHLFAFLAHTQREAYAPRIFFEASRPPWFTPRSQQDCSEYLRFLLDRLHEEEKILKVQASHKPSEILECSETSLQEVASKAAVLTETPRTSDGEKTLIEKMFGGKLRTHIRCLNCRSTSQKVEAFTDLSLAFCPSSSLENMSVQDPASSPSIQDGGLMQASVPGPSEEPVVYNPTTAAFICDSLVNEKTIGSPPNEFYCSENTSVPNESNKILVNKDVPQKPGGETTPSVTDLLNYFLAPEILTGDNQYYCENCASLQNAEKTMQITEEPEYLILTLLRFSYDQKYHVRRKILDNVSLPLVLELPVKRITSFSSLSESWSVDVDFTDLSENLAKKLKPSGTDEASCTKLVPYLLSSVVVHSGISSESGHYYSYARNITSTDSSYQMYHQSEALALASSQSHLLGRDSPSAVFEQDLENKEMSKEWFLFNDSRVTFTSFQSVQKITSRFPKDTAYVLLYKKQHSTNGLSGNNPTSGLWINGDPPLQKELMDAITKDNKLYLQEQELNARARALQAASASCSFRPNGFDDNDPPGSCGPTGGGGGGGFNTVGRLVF
In short: as §1

[4] = molecular target: T3, USP39 (UniProt Q53GS9)
T3 sequence (whole entry): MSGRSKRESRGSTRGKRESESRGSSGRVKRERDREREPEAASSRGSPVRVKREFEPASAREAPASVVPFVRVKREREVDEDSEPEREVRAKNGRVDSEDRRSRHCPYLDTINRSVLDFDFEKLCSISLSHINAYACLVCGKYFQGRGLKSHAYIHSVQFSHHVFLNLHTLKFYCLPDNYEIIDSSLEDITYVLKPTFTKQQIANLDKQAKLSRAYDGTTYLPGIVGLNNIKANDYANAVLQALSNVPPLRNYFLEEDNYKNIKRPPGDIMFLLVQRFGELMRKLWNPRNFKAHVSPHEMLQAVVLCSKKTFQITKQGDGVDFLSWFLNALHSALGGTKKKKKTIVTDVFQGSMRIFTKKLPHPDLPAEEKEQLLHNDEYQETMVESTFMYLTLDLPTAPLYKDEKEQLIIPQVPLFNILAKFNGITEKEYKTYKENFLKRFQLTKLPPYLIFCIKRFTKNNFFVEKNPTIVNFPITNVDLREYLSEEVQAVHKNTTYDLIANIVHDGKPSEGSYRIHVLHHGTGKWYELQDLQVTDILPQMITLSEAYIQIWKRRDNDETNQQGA
In short: as §1

[5] = molecular target: T4, USP4 (UniProt Q13107)
T4 sequence (whole entry): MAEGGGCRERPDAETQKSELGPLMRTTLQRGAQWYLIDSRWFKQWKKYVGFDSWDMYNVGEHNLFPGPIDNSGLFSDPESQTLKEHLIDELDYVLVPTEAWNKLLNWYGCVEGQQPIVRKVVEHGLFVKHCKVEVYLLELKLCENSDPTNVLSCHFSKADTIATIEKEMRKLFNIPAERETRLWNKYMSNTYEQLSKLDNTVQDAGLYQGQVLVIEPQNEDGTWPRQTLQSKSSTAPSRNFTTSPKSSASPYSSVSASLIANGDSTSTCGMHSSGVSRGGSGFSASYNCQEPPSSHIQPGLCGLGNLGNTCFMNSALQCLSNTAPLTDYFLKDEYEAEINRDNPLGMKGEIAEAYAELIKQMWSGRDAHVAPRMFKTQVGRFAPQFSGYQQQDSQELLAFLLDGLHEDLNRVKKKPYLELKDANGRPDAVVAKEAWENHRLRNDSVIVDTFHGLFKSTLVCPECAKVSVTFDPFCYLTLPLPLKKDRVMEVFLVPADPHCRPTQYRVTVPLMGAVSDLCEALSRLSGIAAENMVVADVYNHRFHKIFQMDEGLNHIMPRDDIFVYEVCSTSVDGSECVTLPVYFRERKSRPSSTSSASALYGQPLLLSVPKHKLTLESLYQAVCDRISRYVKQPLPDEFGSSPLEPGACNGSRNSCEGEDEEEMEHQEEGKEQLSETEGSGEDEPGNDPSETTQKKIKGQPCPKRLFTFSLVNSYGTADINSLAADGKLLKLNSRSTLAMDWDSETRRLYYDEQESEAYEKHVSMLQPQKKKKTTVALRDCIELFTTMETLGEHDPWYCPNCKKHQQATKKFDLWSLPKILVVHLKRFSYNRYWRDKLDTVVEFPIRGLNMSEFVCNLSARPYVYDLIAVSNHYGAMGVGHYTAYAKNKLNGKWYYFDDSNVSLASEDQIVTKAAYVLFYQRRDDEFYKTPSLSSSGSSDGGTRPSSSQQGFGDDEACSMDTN
In short: as §1

Measured: log2 ratio of Biotin-Ahx-Ub-VS probe labelling

Cl.O=C(CCl)NCCc1ncc(F)cc1F
inactive: [1] -0.216 | [2] -0.308 | [3] -0.203 | [4] -0.202 | [5] 0.0209
